Bioassay records from PubChem BioAssay.
Rab9 prom act – activates the Rab9 promoter; Huh7 Rab9 promoter-luciferase reporter, luminescence, 24 h; Potency, µM (titrated, usually from 9.22 µM), usual class: activators; 2.8% of 320,000 active; AID 485297; note: nearly all actives have a fitted effect of over 60% in size
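Steps: seed 1500 Huh7 Rab9-luc cells per well, rest 2 h at 37 °C; add compound in DMSO; incubate 24 h; add luciferase reagent, 10 min ambient; read luminescence.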
NPC1 prom act – activates the NPC1 promoter; Huh7 NPC1 promoter luciferase reporter, 24 h; Potency, µM (titrated, usually from 9.22 µM), actives largely listed as activators; 2.4% of 320,000 active; AID 485313; note: nearly all actives have a fitted effect of over 60% in size
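Huh7 reporter cells (NPC1 promoter driving luciferase) are dosed with compound for 24 h at 37 °C, 5% CO2; luciferase detection reagent is then added and luminescence measured after 10 min at ambient temperature.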
ELG1 repair inh – inhibitors of ELG1-dependent DNA repair in HEK293T cells. Potency, µM (titrated, usually from 46.1 µM), hits mostly inhibitors. AID 504467. HEK293T ELG1-luciferase reporter, luminescence, 16 h; DNA damage induced by 5-fluorouridine. 2.3% of 330,000 active; note: nearly all actives have a fitted effect of over 55% in size
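HEK293T cells expressing luciferase-tagged ELG1 (2,000/well) received 5-Fluorouridine plus compound or DMSO for 16 hr at 37 °C. Luciferase was read by ONE-Glo luminescence after 30 min at room temperature.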
ELG1 genotox – genotoxicity induction in ELG1-luciferase HEK293T cells; HEK293T ELG1-luciferase reporter, luminescence, 16 h; Potency, µM (doses to about 46 µM), most hits filed as activators; 1.3% of 330,000 active; AID 504466; note: nearly all actives have a fitted effect of over 60% in size
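16 hr compound incubation (37 °C, 5% CO2) of HEK293T cells carrying luciferase-tagged ELG1; luciferase then measured by ONE-Glo luminescence after 30 min at RT.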
SMN2 splice enh – enhancers of SMN2 splice variant expression; HEK293 SMN2-luciferase splicing reporter, luminescence, 30-36 h; Potency, µM (highest dose often 46.1 µM), hits mostly activators; 2.8% of 210,000 active; AID 1458; note: nearly all actives have a fitted effect of over 55% in size
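HEK293 cells carry an SMN2 minigene-luciferase reporter in which exon 7 inclusion puts luciferase in frame. Cells were seeded at 2000 cells/well, attached for 10-12 hours, then exposed to compounds for 30-36 hours at 37C before ONE-Glo luminescence.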
FLuc modulator – firefly luciferase modulation, counter-screen for miR-21 project; 6.9% of 360,000 active; Potency, µM (series often up to 57.5 µM), most hits filed as inhibitors; purified FLuc, Km substrates, luminescence inhibition; note: nearly all actives have a fitted effect of over 55% in size
Target sequence (P08659 whole entry, looked up): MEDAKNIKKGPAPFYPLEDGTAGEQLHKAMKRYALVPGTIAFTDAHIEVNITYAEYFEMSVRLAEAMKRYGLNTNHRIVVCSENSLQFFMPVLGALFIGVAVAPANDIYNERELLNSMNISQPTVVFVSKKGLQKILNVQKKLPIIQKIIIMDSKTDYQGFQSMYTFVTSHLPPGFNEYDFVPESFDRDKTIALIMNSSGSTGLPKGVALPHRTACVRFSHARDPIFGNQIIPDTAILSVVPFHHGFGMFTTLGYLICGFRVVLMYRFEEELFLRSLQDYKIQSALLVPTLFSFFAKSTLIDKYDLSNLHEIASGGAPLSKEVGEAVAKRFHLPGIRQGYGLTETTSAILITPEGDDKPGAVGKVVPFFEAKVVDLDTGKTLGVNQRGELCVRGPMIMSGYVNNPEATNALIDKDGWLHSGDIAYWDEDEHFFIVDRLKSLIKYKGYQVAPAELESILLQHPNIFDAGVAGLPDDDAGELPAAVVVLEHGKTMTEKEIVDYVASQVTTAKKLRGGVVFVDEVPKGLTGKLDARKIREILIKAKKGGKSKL
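Biochemical qHTS of compounds, final roughly 60 µM downward over six points, against 10 nM purified firefly luciferase using Km concentrations of substrates (10 uM D-luciferin, 10 uM ATP) in Tris acetate pH 7.5 buffer; luminescence output.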
A number is an active result. A selection: hits, their analogues and other compounds. The true share with any hit is near 9.3%. Calls come from the whole dose curve; as a rule, active = well fitted curve in the direction sought with a large enough effect; inconclusive = small, poorly fitted or top-dose-only effect, or another doubt; inactive = no such curve, though single readings can be large; an effect the other way counts as inactive or inconclusive.

`CC(C)(C)c1csc(NC(=O)C2=COCCO2)n1` gave Rab9 prom act 2.5µM, NPC1 prom act 3.2µM, ELG1 repair inh inconclusive, ELG1 genotox inconclusive and FLuc modulator 9.5µM.
`O=C(NCCCn1ccnc1)c1cc(-c2ccc(Cl)cc2)nc2ccccc12` gave Rab9 prom act inactive, NPC1 prom act inactive, ELG1 repair inh inactive, ELG1 genotox inactive, SMN2 splice enh inactive and FLuc modulator 24µM.
Screening CC(C)(C)c1cc(NC(=O)Nc2ccccc2)no1 returned Rab9 prom act 1.3µM, NPC1 prom act 1.4µM, ELG1 repair inh inconclusive, ELG1 genotox inconclusive and FLuc modulator 4.8µM.
COc1ccc(OCCNC(=O)/C=C/c2ccccc2)cc1 was read as Rab9 prom act inactive, NPC1 prom act inactive, ELG1 repair inh inactive, ELG1 genotox inactive, SMN2 splice enh inactive and FLuc modulator inactive.
Screening Cc1ccc(Cn2cnc3c(cnn3C(C)(C)C)c2=O)cc1 returned Rab9 prom act inactive, NPC1 prom act inactive, ELG1 repair inh 16µM, ELG1 genotox inactive and FLuc modulator inactive.
`COc1ccc(C(C)(C)C)cc1NC(=O)CCN1C(=O)NC(C)(C)C1=O` gave ELG1 repair inh inactive and ELG1 genotox inactive.
For COc1ccc2nc(SCc3nc(N)nc(Nc4ccccc4)n3)[nH]c2c1 the results were Rab9 prom act inactive, NPC1 prom act inactive, ELG1 repair inh inconclusive, ELG1 genotox inactive, SMN2 splice enh inactive and FLuc modulator 13.5µM.
Screening CCCCCCN1CC(=O)N2[C@@H](Cc3c([nH]c4ccccc34)C2(C)C)C1=O returned Rab9 prom act inactive, NPC1 prom act inactive, ELG1 repair inh inconclusive, ELG1 genotox inactive and FLuc modulator inactive.
`O=C(O)c1ccccc1-c1ccccc1C(=O)NCc1ccccc1F` gave Rab9 prom act inactive, NPC1 prom act inactive, ELG1 repair inh inactive, ELG1 genotox inactive and FLuc modulator inactive.
`O=C(COc1ccc(Cl)cc1Cl)NNC(=S)NCc1ccco1` gave Rab9 prom act inactive, NPC1 prom act inactive, ELG1 repair inh inactive, ELG1 genotox inactive and FLuc modulator inconclusive.
`COc1ccc(CCNC(=O)Cn2nnc(-c3ccc(N(C)C)cc3)n2)cc1OC` gave Rab9 prom act inactive, NPC1 prom act inactive, ELG1 repair inh inactive, ELG1 genotox inactive, SMN2 splice enh inactive and FLuc modulator 17µM.
`O=c1oc2ccccc2c(Nc2ccccc2O)c1[N+](=O)[O-]` gave Rab9 prom act inactive, NPC1 prom act inactive, ELG1 repair inh inactive, ELG1 genotox inactive and FLuc modulator inactive.
CCOC(=O)C(=O)Nc1c(C(=O)Nc2cccc(F)c2)oc2ccccc12 was read as SMN2 splice enh inactive and FLuc modulator inactive.
CC1=CC(c2ccccc2)=Nc2ccc(C)cc2N1 was read as Rab9 prom act 4µM, NPC1 prom act 3.5µM, ELG1 repair inh inconclusive, ELG1 genotox 12µM, SMN2 splice enh 10µM and FLuc modulator 6.7µM.
Screening Cc1cc(C(=O)NCc2cccs2)no1 returned Rab9 prom act inactive, NPC1 prom act inactive, ELG1 repair inh inactive, ELG1 genotox inactive, SMN2 splice enh inactive and FLuc modulator inactive.
For O=C(Nc1ccncc1)Nc1ccc(Br)cc1Cl the results were Rab9 prom act inactive, NPC1 prom act inactive, ELG1 repair inh inactive, ELG1 genotox inactive and FLuc modulator inactive.
`O=C(Nc1ccccc1C(=O)O)c1cccc(C(=O)Nc2ccccc2C(=O)O)c1` gave Rab9 prom act inactive, NPC1 prom act inactive, ELG1 repair inh inconclusive, ELG1 genotox inactive and FLuc modulator 19µM.
O=C(/C=C/c1ccccc1[N+](=O)[O-])NNC(=O)c1ccncc1 was read as Rab9 prom act inactive, NPC1 prom act inactive, ELG1 repair inh inactive and ELG1 genotox inactive.
Cc1nc(NC(=O)CCl)sc1C(=O)N(C)C was read as Rab9 prom act inactive, NPC1 prom act inactive, ELG1 repair inh inactive, ELG1 genotox inactive and FLuc modulator inactive.
COc1ccc(-n2ncc3c(NCC(C)C)ncnc32)cc1 was read as Rab9 prom act 0.35µM, NPC1 prom act 0.4µM, ELG1 repair inh inconclusive, ELG1 genotox inconclusive, SMN2 splice enh 2µM and FLuc modulator 1.1µM.
`COc1c(Cl)cc(Cl)cc1/C=C(\C#N)c1nc2ccccc2[nH]1` gave FLuc modulator inactive.
`CCc1cc(C(=O)N2CCCC(C(=O)c3ccc(Oc4ccccc4)cc3)C2)n(C)n1` (centres undefined) gave Rab9 prom act inactive, NPC1 prom act inactive, ELG1 repair inh inconclusive, ELG1 genotox inactive and FLuc modulator inactive.
Screening O=C(CO/N=C/c1ccc(OC(F)F)cc1)NCc1ccco1 returned Rab9 prom act inactive, NPC1 prom act inactive, ELG1 repair inh inactive, ELG1 genotox inactive, SMN2 splice enh inactive and FLuc modulator inactive.
Screening Cc1cccc(OCC2=NS(=O)(=O)c3ccccc3N2)c1 returned Rab9 prom act inactive, NPC1 prom act inactive, ELG1 repair inh inactive, ELG1 genotox inactive, SMN2 splice enh inactive and FLuc modulator 19µM.
Screening O=[N+]([O-])c1ccc(/C=N/NC2=NS(=O)(=O)c3ccccc32)cc1 returned Rab9 prom act inactive, NPC1 prom act inactive, ELG1 repair inh inactive, ELG1 genotox inactive, SMN2 splice enh inactive and FLuc modulator 15.1µM.
Cc1ccccc1CNCc1c(C(=O)O)c(C)n(Cc2ccc(F)cc2Cl)c1C was read as SMN2 splice enh inactive and FLuc modulator inactive.
`O=C(O)CCCC(=O)Nc1ccc(OCc2nc3ccccc3s2)cc1` gave Rab9 prom act inactive, NPC1 prom act inactive, ELG1 repair inh inconclusive, ELG1 genotox inconclusive, SMN2 splice enh inactive and FLuc modulator 16.9µM.
CCOC(=O)C1=C(O)/C(=C\c2cc(C)n(-c3ccccc3F)c2C)N=C1C was read as Rab9 prom act inactive, NPC1 prom act inactive, ELG1 repair inh inactive, ELG1 genotox inactive, SMN2 splice enh inactive and FLuc modulator 0.6µM.
For CCOC(=O)CC1COCCN1C(=O)c1ccc2oc(Cc3ccccc3)nc2c1 (centres undefined) the results were Rab9 prom act 3.2µM, NPC1 prom act inconclusive, ELG1 repair inh inconclusive, ELG1 genotox inconclusive and FLuc modulator 12µM.
Cc1[nH]n(-c2ccccc2)c(=O)c1N=Nc1ccccc1C(=O)O was read as Rab9 prom act inactive, NPC1 prom act inactive, ELG1 repair inh inactive, ELG1 genotox inactive and FLuc modulator 16.9µM.
Cc1cc(N2CCCC2)ccc1/C=C1/C(=O)N(C)C(=S)N1C was read as Rab9 prom act inactive, NPC1 prom act inactive, ELG1 repair inh inactive, ELG1 genotox inactive, SMN2 splice enh inactive and FLuc modulator inactive.
Screening COC(=O)c1ccc(COC(=O)CNC(=O)C2CCCCC2)cc1 returned ELG1 repair inh inactive and ELG1 genotox inactive.
Cc1nc2cc(-c3cccc(F)c3)nn2c(N2CCN(C(=O)c3ccco3)CC2)c1C was read as Rab9 prom act inactive, NPC1 prom act inactive, ELG1 repair inh 16µM, ELG1 genotox inconclusive, SMN2 splice enh inactive and FLuc modulator 17µM.
For CC(C(=O)NCc1ccccc1)N1Cc2ccccc2C1=O (centres undefined) the results were FLuc modulator inactive.
